# Assay outcomes: PubChem, National Center for Advancing Translational Sciences (NCATS)
# DT40 TDP1 no CPT: qHTS for Inhibitors of human tyrosyl-DNA phosphodiesterase 1 (TDP1): qHTS in cells in absence of CPT; DT40 Tdp1-/- hTDP1 cells, no CPT, ATP luminescence, 48 h; Potency, µM (top dose mostly 46.2 µM), most hits filed as inhibitors; 15% of 420,000 active; AID 686978, 2013; note: nearly all actives have a fitted effect of over 55% in size
#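 Cells were dispensed at 400 per well, compounds added by pin tool, plates incubated ≥48 hr at 37 °C, then CellTiter-Glo added for 30 min at room temperature before luminescence reading. Line: DT40 Tdp1-/- complemented with hTDP1; camptothecin omitted.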
# KB-V1 MDR tox: qHTS assay for MDR1-selective chemotherapeutics: Primary screen using the drug-selected MDR subline cells KB-V1; KB-V1 MDR cells viability, CellTiter-Glo, 72 h; Potency, µM (top dose mostly 46.1 µM), hits mostly cytotoxic; 3.4% of 400,000 active; AID 1347076, 2019; note: nearly all actives have a fitted effect of over 60% in size
#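 Cells of the MDR subline KB-V1 are plated, dosed with compound at multiple concentrations, and incubated 72 h at 37 degrees C; CellTiter-Glo is then added and luminescence read after 10 min.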
# TDP1 cell CPT: qHTS for Inhibitors of human tyrosyl-DNA phosphodiesterase 1 (TDP1): qHTS in cells in presence of CPT; chicken DT40 Tdp1-/-;hTDP1 cells + 20 nM CPT, ATP luminescence, 48 h; Potency, µM (highest dose often 46.2 µM), most hits filed as inhibitors; 12% of 420,000 active; AID 686979, 2013; note: nearly all actives have a fitted effect of over 55% in size
#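 Chicken DT40 Tdp1-/- cells complemented with human TDP1, 400 cells/well, exposed to compounds plus 20 nM camptothecin for at least 48 h at 37 C; viability read as ATP content by CellTiter-Glo luminescence.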
# HT1080 IDH1KD tx: qHTS for induction of synthetic lethality in tumor cells producing 2HG: qHTS for the HT-1080-IDH1KD cell line | HT-1080 IDH1 knockdown viability, ATP luminescence, 48 h | Potency, µM (series often up to 46.1 µM), actives largely listed as cytotoxic | 2% of 360,000 active
#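 Assay cells: HT-1080 with IDH1 knockdown, 750 per well, RPMI/5% FBS. Exposure: 48 h at 37 °C following 2 h pre-incubation. Read: CellTiter-Glo luminescence; fitted concentration-response, curve class assigned.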
# HT1080NT lethal: qHTS for induction of synthetic lethality in tumor cells producing 2HG: qHTS for the HT-1080-NT fibrosarcoma cell line. HT-1080-NT fibrosarcoma viability, CellTiter-Glo ATP luminescence, 48 h. Potency, µM (highest dose often 46.1 µM), hits mostly cytotoxic. 1.6% of 360,000 active. AID 686970, 2013;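 note: NT is the 2HG producing partner of a matched IDH1 knockdown line; nearly all actives have a fitted effect of over 55% in size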
#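 Viability by CellTiter-Glo luminescence after 48 h compound exposure at 37C of HT-1080-NT cells (750/well, RPMI, 5% FBS). % activity scaled between DMSO wells and medium-only wells, then curve-fitted and categorized by curve class.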
# KB-3-1 tox: qHTS assay for MDR1-selective chemotherapeutics: Primary screen using the parental adenocarcinoma cell KB-3-1; 1.4% of 400,000 active; KB-3-1 viability, CellTiter-Glo ATP luminescence, 72 h; Potency, µM (titrated, usually from 46.1 µM), usual class: cytotoxic; AID 1347075, 2019; note: nearly all actives have a fitted effect of over 60% in size
#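 Screening of KB-3-1 cells (DMEM, 10% FBS, phenol-red free) ran from lowest to highest compound concentration; after 72 h at 37 °C viability was read luminescently and curves fitted.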
# Hits are given with their value; - = inactive; ? = inconclusive; . = no result shown; ! = a repeat was not active; [ ] = another dose, or the depositor's remark. A selection: hits, their analogues and other compounds. The true share with any hit is near 19%. Calls come from the whole dose curve; as a rule, active = well fitted curve in the direction sought with a large enough effect; inconclusive = small, poorly fitted or top-dose-only effect, or another doubt; inactive = no such curve, though single readings can be large; an effect the other way counts as inactive or inconclusive.
SMILES,DT40 TDP1 no CPT,KB-V1 MDR tox,TDP1 cell CPT,HT1080 IDH1KD tx,HT1080NT lethal,KB-3-1 tox
Cc1c(C(=O)N2CC(C)OC(C)C2)sc2nc(-c3ccc(F)cc3)cn12 (centres undefined),18µM,8.2µM,?,-,-,?
CC1=NN(/C(=N\c2nnc(C)s2)Nc2ccc(C(C)(C)C)cc2)[C@H](c2ccc(C)cc2)S1,?,-,18µM,-,-,?
CC(=O)Nc1ccc(S(=O)(=O)N[C@@H](C)C(=O)OCC(=O)Nc2ccc3c(c2)OCCO3)cc1,-,-,-,-,-,-
CCOc1cc(CNCCO)cc(Br)c1OCc1ccccc1,16µM,?,18µM,?,21µM,?
CCOC(=O)Nc1ccc2c(c1)N(C(=O)CCN(CC)CC)c1ccccc1S2=O (centres undefined),3.7µM,-,2.6µM,26µM,16µM,?
Cc1ccc(C)c(N2CCN(C(=O)Cn3cnc4nc5c(cc4c3=O)CCCC5)CC2)c1,?,-,?,.,.,-
CCOc1ccccc1N=C1SCC(C)N1C(=O)C1CCN(c2ncnc3sc(C)c(C)c23)CC1 (centres undefined),15µM,?,21µM,-,-[9.24 µM],-
COc1ccc(N2CCN(C(=O)CSc3nnnn3-c3ccc4c(c3)OCCO4)CC2)cc1,?,21µM,?,-,-,-
COc1cccc(-c2nnc(SCC(=O)N3CCCc4ccccc43)o2)c1,-,-,-,-,-,-
Cc1cccc(-n2cnc3cc(C(=O)N4CCc5ccccc54)ccc32)c1,?,13µM,-,-,-,-
Cc1ccc(C(=O)N2C3C=CC(C3)C2(C(F)(F)F)C(F)(F)F)cc1 (centres undefined),-,-,-,-,-,-
CCOC(=O)CSc1nnc2n(-c3ccccc3)c(=O)c3c4c(sc3n12)CC(C(C)(C)C)CC4 (centres undefined),?,-,?,.,.,-
O=[N+]([O-])c1cccc(S(=O)(=O)NCc2ccncc2)c1,2.31µM,?,2.31µM,-,?,-
O=C(COCc1cc(-c2ccc3c(c2)OCO3)on1)Nc1cc(Cl)ccc1O,?,-,-,.,.,-
CNC(=S)NC1CC2CCC(C1)N2Cc1ccccc1 (centres undefined),-,-,-,-,-,-
CCOc1ccc(N2CC(C(=O)Nc3ccc(S(=O)(=O)N4CCOCC4)cc3)CC2=O)cc1 (centres undefined),-,-,-,-,-,-
O=C(N[C@@H](Cc1ccccc1)C(=O)N1CCN(S(=O)(=O)c2ccc(F)cc2)CC1)c1ccco1,21µM,-,15µM,-,-,-
CN(C)c1nc2cc3c(cc2cc1CN(CC1CCCO1)C(=O)c1cccc(F)c1)OCO3 (centres undefined),-,.,-[9.04 µM],.,.,.
CCc1ccc(-n2c(CSc3nnnn3-c3ccccc3)nc3ccccc3c2=O)cc1,18.4µM,-,?,-,-,-
CN1C(=O)c2cccc(NCCCCCCN3C(=O)c4ccccc4C3=O)c2C1=O,9.2µM,-,21µM,-,-,-
Clc1ccc(SCNc2ccccc2Cl)cc1,?,-,9.2µM,-,-,-
COc1ccc(CCNC(=O)CNC(=O)c2nn(-c3ccc(OC)c(OC)c3)c(=O)c3ccccc23)cc1OC,9.2µM,-,-,-,-,-
NC(=O)c1nc(-c2ccccc2)c(-c2ccccc2)[nH]c1=O,2.31µM,-,0.581µM,-,-,-
Cc1ccc(-c2csc(Nc3ccccn3)n2)cc1,?,-,?,-,?,-
CCc1ccc(CN(C)CC(=O)Nc2ccccc2[N+](=O)[O-])cc1,?,?,?,-,-,-
SMILES,DT40 TDP1 no CPT,KB-V1 MDR tox,TDP1 cell CPT,HT1080 IDH1KD tx,HT1080NT lethal,KB-3-1 tox
COCCNC(=O)C1(C)Cc2c(-c3ccc(NC(C)=O)cc3)ccnc2O1 (centres undefined),?,-,?,-,-,-
COc1cccc(NC(=O)CN(C)C(=O)c2ccc(Cl)c(S(=O)(=O)N3CCCCCC3)c2)c1,15µM,-,?,-,-,-
COc1cc(C(CC(=O)Nc2ccc(C)c(F)c2)N2Cc3ccccc3C2=O)cc(OC)c1OC (centres undefined),-,-,-,.,.,-
CC(C)COC(=O)NCC12C=CC(O1)C1C(=O)N(c3ccc(Cl)cc3)C(=O)C12 (centres undefined),18.4µM,-,16.4µM,-,-,-
COc1ccccc1CN1CCSCC1,-,-,-,-,-,-
COc1cccc(OCC(O)CN2CCN(CCN3C(=O)c4cccc5cccc(c45)C3=O)CC2)c1 (centres undefined),18µM,?,?,?,-,-
COc1ccc(C(=O)/C=C/c2ccc(F)cc2)c(OC(=O)c2ccc([N+](=O)[O-])cc2)c1,21µM,?,?,?,?,-
COc1ccc(CCN(C(=O)C(F)(F)F)C(C(=O)NC2CCCCC2)c2ccc(C)s2)cc1 (centres undefined),2.8µM,-,3.3µM,-,-,-
CC(=O)Nc1ccc(-c2ccnc3c2CC(C(=O)Nc2cccc(C(F)(F)F)c2)O3)cc1 (centres undefined),-,23.1µM,23.1µM,16.4µM,?,?
Cc1ccccc1OCC(=O)NCC(=O)OCC(=O)c1ccc([N+](=O)[O-])cc1,11µM,-,26µM,-,-,-
Cc1cc(OCC(=O)N(Cc2ccco2)c2c(N)n(Cc3ccccc3)c(=O)[nH]c2=O)ccc1Cl,?,-,26µM,-,-,-
COc1cc(COc2ccc3c(C)c(Cc4ccccc4)c(=O)oc3c2)cc(OC)c1OC,?,-,?,-,-,-
CC1CCCN(C(=O)C2CCCN(S(=O)(=O)c3cccc4nsnc34)C2)C1 (centres undefined),-,-,?,-[9.24 µM],-,-
CCOc1ccc(C2NC(=O)c3sc(=S)n(-c4ccccc4)c3N2)cc1 (centres undefined),?,-,-,-,-,-
Cc1oc(-c2ccc(F)cc2)nc1CN(Cc1ccccn1)CC1CCCO1 (centres undefined),29.1µM,?,?,-,-,-
CC(=O)Nc1ccc(OCC(O)Cn2c(C(C)C)nc3ccccc32)cc1 (centres undefined),-,-,-,-,-,-
COc1cccc(C(=O)/C=C/Nc2ccc(S(=O)(=O)Nc3ccc(C(C)=O)cc3)cc2)c1,16.4µM,?,?,-,-,-
Cc1cc(C)n(-c2nc3sc4c(c3c3nnc(SCC(N)=O)n23)CC(C)(C)OC4)n1,-,-,-,-,-,-
CCCCN1C(=O)C(CC(=O)NCc2cccc3ccccc23)CC(C(=O)N2CCCCCC2)=C1C (centres undefined),?,9.2µM,?,-,-,?
